Screening data: PubChem BioAssay, several laboratories
Mdm2-MdmX inh – inhibitors of human Mdm2-MdmX association, primary screen, cell-based, luminescence, split luciferase, SaOS-2, uHTS | 3% of 330,000 active | inhibition, % at 8 µM | AID 485346, 2010 | Protein Mdm4 (Homo sapiens) + E3 ubiquitin-protein ligase Mdm2 (Homo sapiens), … | SaOS-2 split-luciferase Mdm2/MdmX complementation;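 active = inhibition of at least 50% at 8 µM in the primary screen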
Beta apoptosis – inhibitors of cytokine-induced beta cell apoptosis, primary screen, luminescence; 0.8% of 300,000 active; INS-1E cytokine-induced death, ATP luminescence, 48 h; percent of positive-control rescue, neutral wells zero; protection from apoptosis, % (test concentration not listed); AID 435005, 2010;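 active = Every replicate reaches about 75%, or at least half do and their mean reaches it too, limit read from the data; inconclusive = At least half of replicates reach the limit but their mean does not; inactive = Under half of replicates reach the limit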;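 also: higher means more ATP so stronger rescue from cytokine killing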
CSC inhib – cancer stem cell viability inhibitors, primary screen, luminescence; cancer stem cell-like cells viability; inhibition, % at 7.5 µM; 1.1% of 300,000 active; in the data active = inhibition above about 75%; inconclusive = no clear call, values can overlap the other calls; tested in HMLE shEcad cells
aSyn 5UTR inh – MLPCN primary screen, SNCA 5' untranslated region | alpha-synuclein 5'UTR reporter, inhibitor activity | inhibition, % (tested at 7.5 µM) | 0.82% of 300,000 active; in the data active = inhibition above about 60%; inconclusive = no clear call, values can overlap the other calls;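 also: H4 neuroglioblastoma cells stably carrying SNCA 5'UTR luciferase fusion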
Bfl-1 A1 inh – caspase 3/7 activation in MEF A1-2A-BIM cells, primary screen, A1 inhibitor project, cell-based, luminescence, HTS; caspase activation, % (test concentration not listed); 0.066% of 330,000 active; Caspase-Glo 3/7 luminescence, 3 h; percent of clofoctol response, vehicle zero;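 active = over half of replicate activation scores above 10%, or exactly half above 10 with the replicate mean above 10; inconclusive = replicate mean below 10 yet half the replicates above 10; inactive = over half of replicates below 10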
Mdm2 MdmX conf – Mdm2-MdmX complex disruptors, retested hits, confirmation, luminescence, single concentration; Mdm2-MdmX binding, luminescent assay; 55% of 10,000 active; AID 489028, 2010; shares compounds with Mdm2-MdmX inh; inhibition, % at 8 µM; in the data active = inhibition above about 40%
FLuc counter – full-length luciferase signal inhibition, confirmation, counter-screen for Mdm2/MdmX interaction inhibitor project, cell-based, single concentration, SaOS-2 | SaOS-2 full-length luciferase counterscreen, luminescence | inhibition, % at 8 µM | shares compounds with Mdm2-MdmX inh | 77% of 6,200 active;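 active = mean inhibition at 8 µM reaching about 37%, which flags the compound as non-specific, limit read from the data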;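 also: p53-null SaOS-2 cells with luciferase driven by a doxycycline-inducible promoter; compound on cells about two nights before reading with doxycycline added after day one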
Numbers stand for hits; . = inactive; ? = inconclusive; / = not tested or not shown. Most compounds without a hit are left out; they make up all but 4.1% or so of the library.

SMILES | Mdm2-MdmX inh | Beta apoptosis | CSC inhib | aSyn 5UTR inh | Bfl-1 A1 inh | Mdm2 MdmX conf | FLuc counter
COc1ccc(C(=O)/C(=C\c2ccco2)N2C=CC=CC2=C(C#N)C#N)cc1 | 100 | 94 | . | 77 | . | 99 | 51
COc1cc(OC)c2c(-c3ccccc3)cc(=O)oc2c1C(CCN1CCCCC1)c1ccc2c(c1)OCO2 (stereo not drawn) | 99 | . | . | . | . | . | /
O=C(COC(=O)c1ccccc1C(=O)c1ccc(Cl)c([N+](=O)[O-])c1)NC1CCCCCC1 | 95.9 | . | . | . | . | 100.2 | 51.1
CC(C)Cn1c(N)c(C(=O)NCC2CCCO2)c2nc3ccccc3nc21 (stereo not drawn) | 52 | . | . | . | . | . | /
Cc1nc([N+](=O)[O-])c(Sc2nc3ccccc3n2C)n1Cc1ccccc1 | 51 | . | . | . | . | . | /
CN(C)c1ccc(/C=N/NC(=O)c2ccc(NC(=O)c3ccccc3)cc2)cc1 | 56.8 | . | . | . | . | . | /
O=C1c2ccccc2CN1Cc1ccccc1 | . | . | . | . | . | / | /
CCN(CC)CCNC(=O)CCc1c(C)nc2c(c(C)nn2-c2ccc(C)c(C)c2)c1C | 58 | . | . | . | . | 44 | 48
Oc1ccc(Cl)cc1/C=C/c1ccc2cccc(O)c2n1 | 60.2 | / | / | . | / | . | 62.8
O=S(=O)(NC1CCCC1)c1cc(F)ccc1F | . | . | . | . | . | / | /
Cn1c(CC(=O)Nc2ccccc2F)nnc1SCC(=O)N1CCOCC1 | . | . | . | . | . | / | /
O=C(N/N=C/c1ccncc1)c1sc2ccccc2c1Cl | . | . | . | . | . | / | /
Cc1ccc(C2(C)NC(=O)N(CC(=O)N3CCN(C(=O)c4cccs4)CC3)C2=O)cc1 (stereo not drawn) | . | / | / | / | / | / | /
CC(=O)Nc1nnc(SCC(=O)Nc2ccc(N3CCOCC3)c(Cl)c2)s1 | 59 | . | . | . | . | . | /
O=C(NC(=S)Nc1nc(-c2cccc([N+](=O)[O-])c2)cs1)c1cc(Cl)ccc1Cl | 52 | . | . | . | . | . | /
CCCOc1ccc2ccccc2c1/C=N/n1c(C)nnc1-n1nc(C)cc1C | 52 | . | . | . | . | 54 | 54
COCCN(C(=O)COC(=O)/C=C/c1cccs1)c1c(N)n(Cc2ccccc2)c(=O)[nH]c1=O | . | . | . | . | . | / | /
O=C(CSc1ccccn1)Nc1ccc(NC(=O)CSc2ccccn2)cc1 | . | . | . | . | . | / | /
COc1ccc(-c2cc3nc(C)n(N)c(=O)c3s2)cc1 | 88.7 | . | 97.1 | 115.5 | . | 88.2 | 55.9
CC#CC[N+](C)(C)CC(=O)c1ccccc1 | . | . | . | . | . | / | /
COc1cccc(/C=C2/SC(=S)N(CCCC(=O)Nc3ccc(O)cc3)C2=O)c1 | 100 | . | . | . | . | 85 | .
CCC(C)n1c(SCC(=O)Nc2cc(C)on2)nc2ccccc2c1=O (stereo not drawn) | . | . | / | . | . | / | /
NC(=O)c1cc([N+](=O)[O-])c(Cl)cc1NCc1ccccn1 | . | . | . | / | ? | / | /
O=C(Nc1ccc(Cl)cn1)c1cccc2ccccc12 | 52 | . | . | . | . | 42 | 71
COc1ccc(CNCCC2(Cc3ccccc3)CC(C)N(C)CC2C)cc1OC (stereo not drawn) | 61 | . | . | . | . | . | /
CCCCCC(=O)Nc1ccc(S(=O)(=O)NC2=NCCCCC2)cc1 | . | . | . | / | . | / | /
COc1ccccc1CN1CCC(CNS(=O)(=O)c2cc(-c3onc(C)c3C)ccc2OC)CC1 | 51 | . | . | . | . | . | /
O=C(OCC(=O)N1CCCC1=O)c1ccc(O)cc1O | . | . | / | . | . | / | /
